Measured values: PubChem BioAssay (Tox21)
Inconclusive results are not listed. Entries that show only a call come without a potency. Active and inactive are the calls of the source. Unless noted, the call rests on the fitted dose curve; in most records, active means well fitted curve in the direction sought with a large enough effect in the repeat runs; inconclusive means weak or mixed curves; inactive means no such curve, though single readings can be large; an effect the other way counts as inactive or inconclusive.

Key:
[1] = target: Acetylcholinesterase (Homo sapiens) (UniProt P22303); assay: Acetylcholinesterase (AChE) small molecule antagonists: enzyme-based qHTS assay (AID 1347397; calls by dose curve; further: nearly all actives have a fitted effect of over 55% in size); settings: Potency: AChE enzyme activity inhibition
Chain of Acetylcholinesterase (Homo sapiens) (P22303 whole entry, looked up): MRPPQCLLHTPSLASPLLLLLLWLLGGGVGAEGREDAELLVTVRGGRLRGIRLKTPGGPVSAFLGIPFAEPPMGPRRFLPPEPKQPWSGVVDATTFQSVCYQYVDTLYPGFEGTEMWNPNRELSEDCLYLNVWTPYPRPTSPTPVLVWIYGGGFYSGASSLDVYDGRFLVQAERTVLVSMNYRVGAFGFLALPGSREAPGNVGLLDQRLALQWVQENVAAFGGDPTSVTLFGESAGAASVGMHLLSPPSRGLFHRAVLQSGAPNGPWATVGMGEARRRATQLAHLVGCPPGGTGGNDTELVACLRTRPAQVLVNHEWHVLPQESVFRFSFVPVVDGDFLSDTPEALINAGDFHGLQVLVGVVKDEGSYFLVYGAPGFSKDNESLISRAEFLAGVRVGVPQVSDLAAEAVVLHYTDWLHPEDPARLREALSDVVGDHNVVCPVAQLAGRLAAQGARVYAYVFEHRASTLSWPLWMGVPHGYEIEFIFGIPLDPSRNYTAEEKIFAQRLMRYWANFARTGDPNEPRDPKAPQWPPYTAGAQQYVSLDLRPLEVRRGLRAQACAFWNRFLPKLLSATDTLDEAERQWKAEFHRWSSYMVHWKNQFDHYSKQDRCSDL
Summary of the method: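 Tox21 library chemicals are tested in qHTS format against recombinant human AChE. The enzyme, dispensed at 50 mU/mL, sits with compound for 30 min at room temperature. A DTNB–acetylthiocholine cocktail follows, and colour is read after 10 min.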

[2] = target: Acetylcholinesterase (Homo sapiens) (UniProt P22303); assay: Acetylcholinesterase (AChE) small molecule antagonists: fluorescence cell-based qHTS assay (AID 1347398; calls by dose curve; further: nearly all actives have a fitted effect of over 50% in size); settings: Potency: AChE activity
Summary of the method: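 Cellular AChE inhibition: SH-SY5Y cells treated with test chemical for 30 min at 37 C, then acetylthiocholine hydrolysis followed over 40 min at room temperature via thiocholine-reactive Thiolite Green fluorescence (490/520 nm).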

[3] = target: Acetylcholinesterase (Homo sapiens) (UniProt P22303); assay: Acetylcholinesterase (AChE) small molecule antagonists: enzyme-based qHTS assay with human liver microsomes (AID 1347399; calls by dose curve; further: nearly all actives have a fitted effect of over 60% in size); settings: Potency: qHTS inhibition
Summary of the method: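 Recombinant human AChE (50 mU/mL in the enzyme mix) and human liver microsomes (0.25 mg/mL final) were preincubated with compound and NADPH (0.25 mg/mL final) for 30 min at 37 C. Acetylthiocholine/DTNB was then added; thiocholine was read colorimetrically after 10 min at room temperature.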

[4] = target: Cytochrome P450 2D6 (Homo sapiens) (UniProt P10635); assay: Cytochrome P450 Family 2 Subfamily D Member 6 (CYP2D6) small molecule antagonists: luciferase reporter qHTS assay (AID 1671196); further: nearly all actives have a fitted effect of over 50% in size
Chain of Cytochrome P450 2D6 (Homo sapiens) (P10635 whole entry, looked up): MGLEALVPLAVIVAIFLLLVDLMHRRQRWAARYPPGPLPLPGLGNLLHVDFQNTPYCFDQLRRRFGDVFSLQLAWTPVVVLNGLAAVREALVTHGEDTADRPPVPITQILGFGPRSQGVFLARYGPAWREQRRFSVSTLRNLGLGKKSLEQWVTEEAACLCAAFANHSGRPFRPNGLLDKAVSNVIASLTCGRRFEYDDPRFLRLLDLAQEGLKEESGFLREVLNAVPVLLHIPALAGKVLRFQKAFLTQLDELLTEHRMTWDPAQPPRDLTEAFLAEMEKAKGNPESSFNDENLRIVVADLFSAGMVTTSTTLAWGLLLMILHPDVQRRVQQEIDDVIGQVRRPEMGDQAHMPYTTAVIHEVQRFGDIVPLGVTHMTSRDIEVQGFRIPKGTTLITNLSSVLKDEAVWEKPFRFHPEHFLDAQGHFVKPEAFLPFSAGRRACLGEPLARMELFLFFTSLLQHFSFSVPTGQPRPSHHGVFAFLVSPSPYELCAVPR
Summary of the method: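 Quantitative HTS of Tox21 chemicals against CYP2D6 using a luminescent proluciferin substrate. After NADPH addition, 1 h room-temperature reaction; luminescence recorded 20 min post detection reagent.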

[5] = target: Cytochrome P450 2C9 (Homo sapiens) (UniProt P11712); assay: Cytochrome P450 Family 2 Subfamily C Member 9 (CYP2C9) small molecule antagonists: luciferase reporter qHTS assay (AID 1671198); further: nearly all actives have a fitted effect of over 50% in size
Chain of Cytochrome P450 2C9 (Homo sapiens) (P11712 whole entry, looked up): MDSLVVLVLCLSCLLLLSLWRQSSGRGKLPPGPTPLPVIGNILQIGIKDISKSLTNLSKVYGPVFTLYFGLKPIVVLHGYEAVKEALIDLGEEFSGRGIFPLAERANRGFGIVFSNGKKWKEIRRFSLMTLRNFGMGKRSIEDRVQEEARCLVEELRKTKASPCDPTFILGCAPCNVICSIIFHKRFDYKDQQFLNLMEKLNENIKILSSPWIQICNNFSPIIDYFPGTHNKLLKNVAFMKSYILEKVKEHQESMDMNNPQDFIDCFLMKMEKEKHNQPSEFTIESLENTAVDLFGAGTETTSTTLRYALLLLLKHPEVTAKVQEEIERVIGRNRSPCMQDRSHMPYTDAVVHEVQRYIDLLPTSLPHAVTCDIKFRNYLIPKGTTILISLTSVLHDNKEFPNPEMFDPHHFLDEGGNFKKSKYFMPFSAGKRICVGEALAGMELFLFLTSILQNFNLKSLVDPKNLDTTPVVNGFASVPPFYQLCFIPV
Summary of the method: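 CYP2C9 activity was measured with a P450-Glo proluciferin substrate. Enzyme–substrate mix was held with compound for 10 min at room temperature, then NADPH regeneration solution was added for 1 h at 37C. Luciferin product was read as luminescence.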

[6] = target: Cytochrome P450 1A2 (Homo sapiens) (UniProt P05177); assay: Cytochrome P450 Family 1 Subfamily A Member 2 (CYP1A2) small molecule antagonists: luciferase reporter qHTS assay (AID 1671199); further: nearly all actives have a fitted effect of over 50% in size
Chain of Cytochrome P450 1A2 (Homo sapiens) (P05177 whole entry, looked up): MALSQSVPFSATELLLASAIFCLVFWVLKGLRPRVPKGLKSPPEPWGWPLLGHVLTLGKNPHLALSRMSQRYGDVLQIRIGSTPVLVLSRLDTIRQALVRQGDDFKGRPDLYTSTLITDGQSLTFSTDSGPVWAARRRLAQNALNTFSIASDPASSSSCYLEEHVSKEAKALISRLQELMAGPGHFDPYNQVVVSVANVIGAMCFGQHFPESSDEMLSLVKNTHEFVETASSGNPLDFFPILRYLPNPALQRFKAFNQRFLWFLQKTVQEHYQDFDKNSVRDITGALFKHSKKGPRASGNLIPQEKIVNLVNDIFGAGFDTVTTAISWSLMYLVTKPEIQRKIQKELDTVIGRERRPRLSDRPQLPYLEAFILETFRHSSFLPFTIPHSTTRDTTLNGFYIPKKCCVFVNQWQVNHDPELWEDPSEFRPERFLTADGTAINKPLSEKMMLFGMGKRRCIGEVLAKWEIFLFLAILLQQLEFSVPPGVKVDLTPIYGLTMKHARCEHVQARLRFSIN
Summary of the method: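 Quantitative high-throughput format using the P450-Glo CYP1A2 system. Reaction initiated by NADPH regeneration solution, 1 h at room temperature, then stopped with detection reagent; luminescence measured 20 min later.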

[7] = target: Voltage-gated inwardly rectifying potassium channel KCNH2 (Homo sapiens) (UniProt Q12809); assay: Human Ether-a-go-go-Related Gene (hERG) channel small molecule antagonists: fluorescence cell-based qHTS assay (AID 1671200); further: nearly all actives have a fitted effect of over 50% in size
Chain of Voltage-gated inwardly rectifying potassium channel KCNH2 (Homo sapiens) (Q12809 whole entry, looked up): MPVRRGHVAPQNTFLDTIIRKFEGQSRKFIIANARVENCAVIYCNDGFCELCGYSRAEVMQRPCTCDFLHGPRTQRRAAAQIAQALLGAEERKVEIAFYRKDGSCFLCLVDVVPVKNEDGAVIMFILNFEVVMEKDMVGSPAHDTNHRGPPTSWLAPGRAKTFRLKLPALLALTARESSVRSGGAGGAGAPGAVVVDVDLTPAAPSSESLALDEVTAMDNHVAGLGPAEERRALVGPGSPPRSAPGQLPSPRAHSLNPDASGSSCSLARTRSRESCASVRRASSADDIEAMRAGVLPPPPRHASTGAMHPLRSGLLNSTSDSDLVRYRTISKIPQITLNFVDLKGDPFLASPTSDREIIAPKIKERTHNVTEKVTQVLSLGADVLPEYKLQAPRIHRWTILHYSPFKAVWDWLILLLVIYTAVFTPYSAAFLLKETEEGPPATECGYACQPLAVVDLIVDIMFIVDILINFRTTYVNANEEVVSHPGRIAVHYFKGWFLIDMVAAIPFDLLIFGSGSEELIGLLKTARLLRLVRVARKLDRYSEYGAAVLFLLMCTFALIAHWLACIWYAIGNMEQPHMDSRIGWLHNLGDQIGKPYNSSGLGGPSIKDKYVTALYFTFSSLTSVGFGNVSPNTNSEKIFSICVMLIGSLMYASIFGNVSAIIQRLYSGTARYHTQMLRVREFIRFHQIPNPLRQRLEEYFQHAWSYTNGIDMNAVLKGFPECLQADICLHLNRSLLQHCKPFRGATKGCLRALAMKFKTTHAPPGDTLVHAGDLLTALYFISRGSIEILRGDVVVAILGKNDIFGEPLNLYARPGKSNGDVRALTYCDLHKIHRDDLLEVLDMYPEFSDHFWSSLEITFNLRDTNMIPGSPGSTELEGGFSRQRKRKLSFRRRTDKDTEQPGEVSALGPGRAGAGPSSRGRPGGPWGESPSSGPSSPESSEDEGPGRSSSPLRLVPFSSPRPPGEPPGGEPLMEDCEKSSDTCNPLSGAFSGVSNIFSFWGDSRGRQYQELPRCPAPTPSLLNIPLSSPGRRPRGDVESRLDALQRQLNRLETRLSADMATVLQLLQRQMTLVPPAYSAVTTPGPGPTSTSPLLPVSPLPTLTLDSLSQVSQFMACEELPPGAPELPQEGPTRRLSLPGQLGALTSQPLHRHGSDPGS
Summary of the method: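 Channel function was assessed by thallium flux. Cells seeded the previous day and kept at 37 C took up FluxOR II dye over 1 h in the dark at room temperature, then sat another 10 min before stimulation.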

[8] = target: Cytochrome P450 3A4 (Homo sapiens) (UniProt P08684); assay: Cytochrome P450 Family 3 Subfamily A Member 4 (CYP3A4) small molecule antagonists: luciferase reporter qHTS assay (AID 1671201); further: nearly all actives have a fitted effect of over 50% in size
Chain of Cytochrome P450 3A4 (Homo sapiens) (P08684 whole entry, looked up): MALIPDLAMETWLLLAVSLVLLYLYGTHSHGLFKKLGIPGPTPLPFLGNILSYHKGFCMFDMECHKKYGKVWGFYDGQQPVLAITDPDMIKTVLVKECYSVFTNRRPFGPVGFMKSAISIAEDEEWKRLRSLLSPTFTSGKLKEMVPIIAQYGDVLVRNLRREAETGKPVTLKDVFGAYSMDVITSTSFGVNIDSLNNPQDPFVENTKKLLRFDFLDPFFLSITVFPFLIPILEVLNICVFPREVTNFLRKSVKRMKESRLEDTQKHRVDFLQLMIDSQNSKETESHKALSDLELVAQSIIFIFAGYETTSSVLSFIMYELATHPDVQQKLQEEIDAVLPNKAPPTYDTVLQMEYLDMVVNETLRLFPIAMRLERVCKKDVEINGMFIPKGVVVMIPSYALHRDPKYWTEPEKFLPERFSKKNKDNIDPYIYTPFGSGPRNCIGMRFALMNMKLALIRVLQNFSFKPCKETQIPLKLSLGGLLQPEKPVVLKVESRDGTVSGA
Summary of the method: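 Compounds in DMSO were pin-transferred onto CYP3A4 enzyme-substrate mix and held 10 min at room temperature. NADPH regenerating solution started the reaction for 1 h; luciferin detection reagent stopped it, and luminescence was read after 20 min.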

[9] = target: Cytochrome P450 2C19 (Homo sapiens) (UniProt P33261); assay: Cytochrome P450 Family 2 Subfamily C Member 19 (CYP2C19) small molecule antagonists: luciferase reporter qHTS assay (AID 1671197); further: nearly all actives have a fitted effect of over 65% in size
Chain of Cytochrome P450 2C19 (Homo sapiens) (P33261 whole entry, looked up): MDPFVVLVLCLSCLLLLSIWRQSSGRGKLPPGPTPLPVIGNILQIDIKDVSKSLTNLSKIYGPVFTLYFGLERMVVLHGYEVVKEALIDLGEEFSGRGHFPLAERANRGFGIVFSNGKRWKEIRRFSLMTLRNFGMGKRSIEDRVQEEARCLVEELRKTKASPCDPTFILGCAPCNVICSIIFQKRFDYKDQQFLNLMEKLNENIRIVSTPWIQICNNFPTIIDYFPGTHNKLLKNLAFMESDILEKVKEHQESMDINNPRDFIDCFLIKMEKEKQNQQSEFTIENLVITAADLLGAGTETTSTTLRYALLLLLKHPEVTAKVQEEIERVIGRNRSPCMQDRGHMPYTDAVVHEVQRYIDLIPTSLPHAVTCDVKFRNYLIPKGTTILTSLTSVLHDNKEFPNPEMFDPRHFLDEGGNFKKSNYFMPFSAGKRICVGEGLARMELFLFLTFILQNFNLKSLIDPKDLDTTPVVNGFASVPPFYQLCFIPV
Summary of the method: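 Light output is proportional to CYP2C19 activity: proluciferin substrate is converted to luciferin, then detected by a luciferin detection reagent that also stops the 1 h, 37C NADPH-driven reaction. Ketoconazole serves as positive control.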
Potency means the concentration at half of the fitted maximal effect.

Compound | Potency [1] | Potency [2] | Potency [3] | Potency [4] | Potency [5] | Potency [6] | Potency [7] | Potency [8] | Potency [9]
Cc1cccc(OP(=O)(Oc2cccc(C)c2)Oc2cccc(C)c2)c1 | inactive | inactive | inactive | inactive | 35.6 µM (active) | 28.3 µM (active) | inactive | – | –
CCCCCCCCCC[N+](C)(C)CCCCCCCCCC | 31.7 µM (active) | 56.4 µM (active) | inactive | 1 µM (active) | 39.9 µM (active) | 39.9 µM (active) | – | 56.4 µM (active) | –
O=C(O)C1C2CCC(O2)C1C(=O)O (stereo unspecified) | inactive | inactive | inactive | inactive | inactive | inactive | inactive | inactive | –
COCC(=O)N(c1c(C)cccc1C)[C@H](C)C(=O)OC | inactive | inactive | inactive | inactive | inactive | – | inactive | inactive | –
CCOc1cc(C(C)(C)C)ccc1C1COC(c2c(F)cccc2F)=N1 (stereo unspecified) | inactive | inactive | inactive | 5.43 µM (active) | 12.2 µM (active) | 24.2 µM (active) | 13.3 µM (active) | 0.0683 µM (active) | –
CC(C)CC(C)N (stereo unspecified) | inactive | inactive | inactive | inactive | inactive | inactive | inactive | inactive | –
CCCN(CCC)CCc1c[nH]c2ccccc12 | inactive | inactive | inactive | 0.351 µM (active) | inactive | 27.9 µM (active) | – | inactive | –
CCOC(=O)c1ccccc1S(=O)(=O)NC(=O)Nc1nc(Cl)cc(OC)n1 | inactive | inactive | inactive | inactive | inactive | inactive | inactive | – | –
[CH3][Hg][Cl] | inactive | inactive | inactive | inactive | – | inactive | 24.5 µM (active) | 39.8 µM (active) | –
CCC(C)(C)C(=O)OC1=C(c2ccc(Cl)cc2Cl)C(=O)OC12CCCCC2 | inactive | inactive | inactive | inactive | 31.7 µM (active) | – | inactive | 14.2 µM (active) | –
N#Cc1ccccc1Cl | inactive | inactive | inactive | inactive | inactive | inactive | inactive | inactive | –
N#CCCSCCC#N | inactive | inactive | inactive | inactive | inactive | – | inactive | inactive | –
COc1ccc(OC)c(C=O)c1 | inactive | inactive | inactive | inactive | – | 28.3 µM (active) | inactive | inactive | –
Cn1cc(C2=C(c3cn(C4CCN(Cc5ccccn5)CC4)c4ccccc34)C(=O)NC2=O)c2ccccc21 | inactive | inactive | inactive | inactive | 3.09 µM (active) | inactive | – | inactive | –
Oc1cc(Cl)c(Cl)c(Cl)c1 | inactive | inactive | inactive | 6.73 µM (active) | inactive | 26.8 µM (active) | – | 53.5 µM (active) | –
CC[C@H](C)[C@H]1O[C@]2(C=C[C@@H]1C)C[C@@H]1C[C@@H](C/C=C(\C)[C@@H](O[C@H]3C[C@H](OC)[C@@H](O[C@H]4C[C@H](OC)[C@@H](O)[C@H](C)O4)[C@H](C)O3)[C@@H](C)/C=C/C=C3\CO[C@@H]4[C@H](O)C(C)=C[C@@H](C(=O)O1)[C@]34O)O2 | inactive | inactive | inactive | 33.3 µM (active) | 10.5 µM (active) | 33.3 µM (active) | inactive | 9.39 µM (active) | –

Compound | Potency [1] | Potency [2] | Potency [3] | Potency [4] | Potency [5] | Potency [6] | Potency [7] | Potency [8] | Potency [9]
COP(=O)(OC)SCn1c(=O)oc2cc(Cl)cnc21 | 7.1 µM (active) | 0.252 µM (active) | 71 µM (active) | 39.9 µM (active) | 31.7 µM (active) | 39.9 µM (active) | inactive | – | –
C[C@H]1O[C@@H](O[C@H]2[C@@H](O)C[C@H](O[C@H]3[C@@H](O)C[C@H](O[C@H]4CC[C@@]5(C)[C@H](CC[C@@H]6[C@@H]5CC[C@]5(C)[C@@H](C7=CC(=O)OC7)CC[C@]65O)C4)O[C@@H]3C)O[C@@H]2C)C[C@H](O)[C@@H]1O | inactive | inactive | inactive | inactive | inactive | – | inactive | inactive | –
FC(Cl)(Cl)Cl | inactive | inactive | inactive | inactive | inactive | – | inactive | inactive | –
CN(CCCC(O)c1cccnc1)N=O (stereo unspecified) | inactive | inactive | inactive | inactive | inactive | inactive | inactive | – | –
CCC(C)c1cc(C(C)(C)C)cc(-n2nc3ccccc3n2)c1O (stereo unspecified) | inactive | inactive | inactive | inactive | – | – | inactive | inactive | –
ClCc1ccc(Cl)cc1Cl | inactive | inactive | inactive | inactive | inactive | – | inactive | inactive | –
Cc1cc(C)c(C2=C(OC(=O)CC(C)(C)C)C3(CCCC3)OC2=O)c(C)c1 | inactive | inactive | inactive | inactive | – | inactive | inactive | 37.3 µM (active) | –
CCc1ccccc1C | inactive | inactive | inactive | – | inactive | inactive | inactive | inactive | inactive
COP(=S)(OC)Oc1cc(Cl)c(Br)cc1Cl | inactive | inactive | inactive | – | 5.64 µM (active) | 11.2 µM (active) | – | – | 17.8 µM (active)
S=C=Nc1cccc2ccccc12 | inactive | inactive | inactive | – | 4.98 µM (active) | 8.85 µM (active) | inactive | 3.14 µM (active) | 2.8 µM (active)
ClCCN1CCOCC1 | inactive | inactive | inactive | – | inactive | inactive | inactive | inactive | inactive
Fc1cccc(Cl)c1CCl | inactive | inactive | inactive | – | inactive | 39.9 µM (active) | inactive | inactive | inactive
CC(=[OH+])/C=C(/C)[O-].CC(=[OH+])/C=C(\C)[O-].CC(=[OH+])/C=C(\C)[O-].[Fe] | inactive | inactive | inactive | – | inactive | inactive | inactive | inactive | inactive
Nc1ccc(Cc2ccc(N)c(Cl)c2)cc1Cl | inactive | inactive | inactive | – | 61.2 µM (active) | 27.3 µM (active) | inactive | 3.44 µM (active) | 6.86 µM (active)
SCc1ccco1 | inactive | inactive | inactive | – | 35.6 µM (active) | 35.6 µM (active) | inactive | – | 39.9 µM (active)
